Data from PubChem BioAssay (NCATS).
Inconclusive results are not listed. A call without a number means that no potency is given here. The source made the active and inactive calls. Calls follow the shape of the dose curve; as a rule, active = well fitted curve in the direction sought with a large enough effect; inconclusive = small, poorly fitted or top-dose-only effect, or another doubt; inactive = no such curve, though single readings can be large; an effect the other way counts as inactive or inconclusive.

System: Tov112D
Assay: Primary qHTS to identify gynecologic anti-cancer compounds using libraries of approved drugs and bioactive compounds (AID 1345084); also: nearly all actives have a fitted effect of over 55% in size
Conditions: Gynecologic cancer cell panel viability, ATPlite luminescence, 48 h; series mostly up to 57.5 µM
Summary of the method: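 Cells, 1,000 per well, were allowed to settle for 16 h at 37 C before compound addition. Five concentrations were tested for 48 h, and viability was read by ATPlite luminescence after 15 min at room temperature.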

SMILES	Potency
CC1(C)[C@H](C(=O)O)N2C(=O)C[C@H]2S1(=O)=O	inactive
O=C(O)CCn1c2c(c3ccccc31)C[C@H](NS(=O)(=O)c1ccc(F)cc1)CC2	inactive
CCOCC(O)COc1ccc(NC(=O)CC[S+](C)C)cc1 (centres undefined)	inactive
Cc1cccc(Nc2ccncc2S(=O)(=O)NC(=O)NC(C)C)c1	inactive
CNS(=O)(=O)CCc1ccc2[nH]cc(C3CCN(C)CC3)c2c1	inactive
CC(C)(C)NC(=O)[C@H]1CC[C@H]2[C@@H]3CC[C@H]4NC(=O)C=C[C@]4(C)[C@H]3CC[C@]12C	inactive
C[C@@H]1C[C@H]2[C@@H]3CCC4=CC(=O)C=C[C@]4(C)[C@@]3(Cl)[C@@H](O)C[C@]2(C)[C@@]1(OC(=O)c1ccco1)C(=O)CCl	inactive
Cc1cc(NS(=O)(=O)c2ccc(N)cc2)no1	inactive
O=NN(CCCl)C(=O)NC1CCCCC1	inactive
CNCC[C@H](Oc1cccc2ccccc12)c1cccs1	inactive
COc1cnc(NS(=O)(=O)c2ccc(N)cc2)nc1	inactive
Cn1nnc2c(C(N)=O)ncn2c1=O	inactive
OC(Cn1cncn1)(Cn1cncn1)c1ccc(F)cc1F	inactive
CCOC(=O)c1ccc(OC(=O)CCCCCN=C(N)N)cc1	inactive
CC1=NN(c2ccccc2)C(=O)C1	inactive
C[C@@H]1CN(c2c(F)c(N)c3c(=O)c(C(=O)O)cn(C4CC4)c3c2F)C[C@H](C)N1	inactive
CCN(C)C(=O)Oc1cccc([C@H](C)N(C)C)c1	inactive
Cc1ncc([N+](=O)[O-])n1CCO	inactive

SMILES	Potency
CN1CCN(c2c(F)cc3c(=O)c(C(=O)O)cn4c3c2OCN4C)CC1	inactive
CN(CCOc1ccc(CC2SC(=O)NC2=O)cc1)c1ccccn1 (centres undefined)	inactive
Cc1onc(-c2ccccc2Cl)c1C(=O)N[C@@H]1C(=O)N2[C@@H]1SC(C)(C)[C@@H]2C(=O)O	inactive
Cc1nnc(NS(=O)(=O)c2ccc(N)cc2)s1	inactive
Nc1ccc(S(=O)(=O)Nc2ccccn2)cc1	inactive
Cc1noc(NS(=O)(=O)c2ccc(N)cc2)c1C	inactive
C#CCN[C@@H]1CCc2ccccc21	inactive
CCCN[C@H]1CCc2nc(N)sc2C1	inactive
NS(=O)(=O)c1cc2c(cc1Cl)NC(C(Cl)Cl)NS2(=O)=O (centres undefined)	inactive
CC[C@H](NC(C)C)[C@H](O)c1ccc(O)c2[nH]c(=O)ccc12	inactive
O=C(O)c1cc(=O)[nH]c(=O)[nH]1	inactive
Cn1c(=O)c2c(ncn2CC(O)CO)n(C)c1=O (centres undefined)	inactive
CO[C@@H]1[C@@H](OC(N)=O)[C@@H](O)[C@H](Oc2ccc3c(O)c(NC(=O)c4ccc(O)c(CC=C(C)C)c4)c(=O)oc3c2C)OC1(C)C	inactive
NCCCC(O)(P(=O)(O)O)P(=O)(O)O	inactive
CCn1cc(C(=O)O)c(=O)c2cc(F)c(N3CCNCC3)nc21	inactive
COc1nc(N)nc2c1ncn2[C@@H]1O[C@H](CO)[C@@H](O)[C@@H]1O	inactive
COc1ccccc1OCC(O)COC(N)=O (centres undefined)	inactive

System: not listed separately
Assay: Drug repurposing screens with cells derived from glioblastoma tumor samples (AID 1345199); also: nearly all actives have a fitted effect of over 40% in size
Conditions: GBM patient neurospheres viability, ATP luminescence, 48 h; at 20 µM (top of the series); tumour line C
Summary of the method: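 Four patient lines of CD133+ GBM neurospheres were screened at several concentrations; hits were retested in those lines plus three slower-growing GBM lines, using 48-hour treatment and ATP-based viability.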

SMILES	activity, negative = cell killing
Cc1cccc(Nc2ccncc2S(=O)(=O)NC(=O)NC(C)C)c1	-12.8% (inactive)
CC(C)(C)NC(=O)[C@H]1CC[C@H]2[C@@H]3CC[C@H]4NC(=O)C=C[C@]4(C)[C@H]3CC[C@]12C	-3.62% (inactive)
C[C@@H]1C[C@H]2[C@@H]3CCC4=CC(=O)C=C[C@]4(C)[C@@]3(Cl)[C@@H](O)C[C@]2(C)[C@@]1(OC(=O)c1ccco1)C(=O)CCl	13.7% (inactive)
COc1cnc(NS(=O)(=O)c2ccc(N)cc2)nc1	-10.8% (inactive)
CCOC(=O)c1ccc(OC(=O)CCCCCN=C(N)N)cc1	-4.52% (inactive)
Cc1onc(-c2ccccc2Cl)c1C(=O)N[C@@H]1C(=O)N2[C@@H]1SC(C)(C)[C@@H]2C(=O)O	1.94% (inactive)
Nc1ccc(S(=O)(=O)Nc2ccccn2)cc1	-7.01% (inactive)
NS(=O)(=O)c1cc2c(cc1Cl)NC(C(Cl)Cl)NS2(=O)=O (centres undefined)	6.84% (inactive)
Cn1c(=O)c2c(ncn2CC(O)CO)n(C)c1=O (centres undefined)	1.09% (inactive)
CO[C@@H]1[C@@H](OC(N)=O)[C@@H](O)[C@H](Oc2ccc3c(O)c(NC(=O)c4ccc(O)c(CC=C(C)C)c4)c(=O)oc3c2C)OC1(C)C	-4.06% (inactive)
CCn1cc(C(=O)O)c(=O)c2cc(F)c(N3CCNCC3)nc21	-1.66% (inactive)
COc1ccccc1OCC(O)COC(N)=O (centres undefined)	-0.35% (inactive)

Same assay, conditions: GBM patient neurospheres viability, ATP luminescence, 48 h; at 21.2 µM (top of the series); tumour line B

SMILES	activity, negative = cell killing
Cc1cccc(Nc2ccncc2S(=O)(=O)NC(=O)NC(C)C)c1	-1.96% (inactive)
CC(C)(C)NC(=O)[C@H]1CC[C@H]2[C@@H]3CC[C@H]4NC(=O)C=C[C@]4(C)[C@H]3CC[C@]12C	-10.8% (inactive)
C[C@@H]1C[C@H]2[C@@H]3CCC4=CC(=O)C=C[C@]4(C)[C@@]3(Cl)[C@@H](O)C[C@]2(C)[C@@]1(OC(=O)c1ccco1)C(=O)CCl	-9.13% (inactive)
COc1cnc(NS(=O)(=O)c2ccc(N)cc2)nc1	-19.1% (inactive)
CCOC(=O)c1ccc(OC(=O)CCCCCN=C(N)N)cc1	-7.17% (inactive)
Cc1onc(-c2ccccc2Cl)c1C(=O)N[C@@H]1C(=O)N2[C@@H]1SC(C)(C)[C@@H]2C(=O)O	-1.92% (inactive)
Nc1ccc(S(=O)(=O)Nc2ccccn2)cc1	0.146% (inactive)
NS(=O)(=O)c1cc2c(cc1Cl)NC(C(Cl)Cl)NS2(=O)=O (centres undefined)	-4.6% (inactive)
Cn1c(=O)c2c(ncn2CC(O)CO)n(C)c1=O (centres undefined)	1.11% (inactive)
CO[C@@H]1[C@@H](OC(N)=O)[C@@H](O)[C@H](Oc2ccc3c(O)c(NC(=O)c4ccc(O)c(CC=C(C)C)c4)c(=O)oc3c2C)OC1(C)C	-5.36% (inactive)
CCn1cc(C(=O)O)c(=O)c2cc(F)c(N3CCNCC3)nc21	-1.31% (inactive)
COc1ccccc1OCC(O)COC(N)=O (centres undefined)	-3.25% (inactive)
